A selection: hits, their analogues and other compounds. The true share with any hit is near 1.1%.
CatS inh – human cathepsin S inhibition. P25774. recombinant cathepsin S, AMC dipeptide fluorescence, pooled mixtures. inhibition, %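 (tested at 5 µM per compound within 10-compound mixtures)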. 62,000 compounds, 0.06% hits. AID 501; in the data active means inhibition above about 32%, passing the limit was not always enough
CatB mix inh – inhibitors of human cathepsin B in compound mixtures; P07858; Purified cathepsin B, AMC dipeptide fluorescence; inhibition, %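 (ten-compound pools at 5 µM per compound and 50 µM total)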; 62,000 compounds, 0.06% hits; AID 488; in the data active means inhibition above about 22%, passing the limit was not always enough
WNV NS2B-NS3 inh – blocks West Nile virus NS2B-NS3 protease activity. WNV NS2B-NS3 protease, fluorogenic substrate Ex360/Em465; active compounds read low. AID 577. z-score (concentration not given with the values). 65,000 compounds, 0.18% hits; in the data active means z-score below about -3
CatB inh – blocks human cathepsin B protease activity; P07858; purified cathepsin B, fluorogenic substrate, fluorescence; inhibition, %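 (tested at 10 µM)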; 63,000 compounds, 0.1% hits; in the data active means inhibition above about 21%
CatL block – inhibitors of human cathepsin L; P07711; purified cathepsin L, fluorogenic substrate, fluorescence; AID 460; inhibition, %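 (tested at 10 µM)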; 58,000 compounds, 0.17% hits; in the data active means inhibition above about 45%
Target sequence (P07711 114-288 limits assumed): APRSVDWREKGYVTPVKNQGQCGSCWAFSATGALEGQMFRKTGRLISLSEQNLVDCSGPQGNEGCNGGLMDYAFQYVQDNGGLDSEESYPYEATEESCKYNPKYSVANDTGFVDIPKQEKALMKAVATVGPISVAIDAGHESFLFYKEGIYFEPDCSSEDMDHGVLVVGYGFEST
Target sequence (P07711 292-333 limits assumed): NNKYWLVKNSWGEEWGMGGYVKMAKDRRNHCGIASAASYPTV
Her2 expr inh – inhibitors of human Her2 kinase expression | P04626 | HER2 level % of control, % at 10 µM | SKBR-3 HER2 protein level, AlphaScreen, 18-24 h; active compounds read low | 65,000 compounds, 0.69% hits;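 active means HER2 level under 5% of the carrier-only control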;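 further: lower value means stronger loss of Her2 protein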
A number is an active result.

Cc1noc(C)c1COc1cccc(C(=O)Nc2ccc(C#N)cc2)c1 was read as CatS inh inactive, CatB mix inh inactive, WNV NS2B-NS3 inh inactive, CatB inh inactive, CatL block inactive and Her2 expr inh inactive.
COc1ccc2[nH]c(C(=O)O)c(NS(=O)(=O)c3ccc(Cl)s3)c2c1 was read as CatS inh inactive, CatB mix inh inactive, WNV NS2B-NS3 inh inactive, CatB inh inactive, CatL block inactive and Her2 expr inh inactive.
`COc1ccccc1NS(=O)(=O)c1ccc(C)c(C(=O)NCC2CCCO2)c1` (stereo not drawn) gave CatS inh inactive, CatB mix inh inactive, WNV NS2B-NS3 inh inactive, CatB inh inactive, CatL block inactive and Her2 expr inh inactive.
`COc1ccc(C)cc1S(=O)(=O)Nc1cccnc1` gave CatS inh inactive, CatB mix inh inactive, WNV NS2B-NS3 inh inactive, CatB inh inactive, CatL block inactive and Her2 expr inh inactive.
Screening CCc1cccc(NC(=O)CCS(=O)(=O)c2cccc3nonc23)c1 returned CatS inh inactive, CatB mix inh inactive, WNV NS2B-NS3 inh inactive, CatB inh inactive, CatL block inactive and Her2 expr inh inactive.
Cn1c(=O)cc(-c2ccccc2)c2ccccc21 was read as CatS inh inactive, CatB mix inh inactive, WNV NS2B-NS3 inh inactive, CatB inh inactive, CatL block inactive and Her2 expr inh inactive.
Screening CC(=O)Nc1nc2ccccc2n1Cc1ccccc1C returned CatS inh inactive, CatB mix inh inactive, WNV NS2B-NS3 inh inactive, CatB inh inactive, CatL block inactive and Her2 expr inh inactive.
Cn1c2ccccc2c2nn(-c3ccccc3)c(=O)cc21 was read as WNV NS2B-NS3 inh -3.5, CatB inh inactive, CatL block inactive and Her2 expr inh inactive.
For O=C(CSc1nnc(Cn2c(=O)sc3ccccc32)n1CCc1ccccc1)N1CCOCC1 the results were CatS inh inactive, CatB mix inh inactive, WNV NS2B-NS3 inh inactive, CatB inh inactive, CatL block inactive and Her2 expr inh inactive.
Screening Cn1nnnc1SCC(=O)Nc1c(Cl)cccc1Cl returned CatS inh inactive, CatB mix inh inactive, WNV NS2B-NS3 inh inactive, CatB inh inactive, CatL block inactive and Her2 expr inh -20.
Screening COc1ccc(N(CC(=O)NCC2CCCO2)S(=O)(=O)c2c(C)noc2C)cc1 (stereo not drawn) returned CatS inh inactive, CatB mix inh inactive, WNV NS2B-NS3 inh inactive, CatB inh 31.7, CatL block inactive and Her2 expr inh inactive.
For CCOc1ccccc1N(CC(=O)NC1CCCC1)C(=O)CCC(=O)Nc1cc(C)on1 the results were CatS inh inactive, CatB mix inh inactive, WNV NS2B-NS3 inh -8.6, CatB inh inactive, CatL block inactive and Her2 expr inh inactive.
Cc1cccc(N(CC(=O)NCc2ccc3c(c2)OCO3)C(=O)CCC(=O)Nc2ccccn2)c1 was read as CatS inh inactive, CatB mix inh inactive, WNV NS2B-NS3 inh inactive, CatB inh inactive, CatL block inactive and Her2 expr inh -30.
Cc1ccc(C2CC(=O)N3CN(c4ccc(Br)cc4)CSC3=C2C#N)o1 (stereo not drawn) was read as CatS inh inactive, CatB mix inh inactive, WNV NS2B-NS3 inh inactive, CatB inh inactive, CatL block inactive and Her2 expr inh -19.
For COCCN(CC(=O)NCc1ccc(F)cc1)C(=O)CCC(=O)Nc1ccccn1 the results were CatS inh inactive, CatB mix inh inactive, WNV NS2B-NS3 inh inactive, CatB inh inactive, CatL block inactive and Her2 expr inh inactive.
Screening CCCCN(CC)CCNC(=O)c1cc2c(=O)n(C)c3ccccc3c2n1C returned CatS inh 57, CatB mix inh inactive, WNV NS2B-NS3 inh inactive, CatB inh inactive, CatL block inactive and Her2 expr inh inactive.
Screening Cc1ccc(N(CC(=O)NC2CC3CCC2C3)S(C)(=O)=O)cc1C (stereo not drawn) returned CatS inh inactive, CatB mix inh inactive, WNV NS2B-NS3 inh inactive, CatB inh inactive, CatL block inactive and Her2 expr inh -28.
For CN(C)CCNC(=O)c1cc2c(=O)n(C)c3ccccc3c2n1C the results were CatS inh 82, CatB mix inh inactive, WNV NS2B-NS3 inh inactive, CatB inh inactive, CatL block inactive and Her2 expr inh inactive.
CC1=CC(C)(C)Nc2ccc(OC(=O)c3cccnc3)cc21 was read as CatS inh inactive, CatB mix inh inactive, WNV NS2B-NS3 inh inactive, CatB inh inactive, CatL block inactive and Her2 expr inh inactive.
